Source: PubChem BioAssay
Sampled rows, rich in hits. Any-hit rate of the full collection: about 2%.
CHT PAM = allosterically activates the human high affinity choline transporter; Q9GZV3; CHT-expressing cells, membrane potential dye, choline EC20; stronger effect = higher value; LV-AA mutant CHT in HEK293 cells; B-score at 10 µM; 0.49% of 310,000 active;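 active means initial fluorescence not abnormally high and integrated response B-score, plate-corrected, over 3 SD above library mean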
TAG inh = reduces triacylglycerol accumulation in H9c2 cells; inhibition, % at 12.5 µM; 0.66% of 230,000 active; AID 651582; Nile Red lipid (TAG) fluorescence; cells loaded with 200 µM oleic acid;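 active means pattern-corrected inhibition of lipid staining of at least 50% with the nuclear-stain viability signal not falling by more than 50%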;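 further: 0% = DMSO wells and 100% = triacsin C control wells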
CHT block = inhibits the human high affinity choline transporter. B-score at 10 µM. 0.86% of 310,000 active. Q9GZV3. CHT-expressing cells, membrane potential dye, choline response; stronger effect = lower value;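 active means B-score over 3 SD under the library average, and starting fluorescence ratio not unusually high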;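 further: choline stimulus applied at its EC90 after an EC20 pre-addition; B-score computed on integrated fluorescence ratio after choline addition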
Kir21 block = Kir2.1 (mouse) channel inhibition; P35561; HEK293-Kir2.1, FluxOR thallium flux fluorescence; stronger effect = lower value; B-score at 10 µM; AID 1672; 0.85% of 310,000 active;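 active means fluorescence ratio B-score at or below minus 3 SD of library scores, with starting-brightness B-score within 2 SD, cut at about -4.2 in these data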;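 further: channel flux triggered by added potassium and thallium sulfate stimulus; B-score of peak minus minimum fluorescence over baseline after thallium stimulus; more negative B-score means stronger Kir2.1 block with less thallium influx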
hERG inh = counter-screen for Kir2.1 inhibitors: effect on human hERG; shares compounds with Kir21 block; hERG-expressing cells, thallium flux; inhibition, % at 10 µM; 20% of 320 active; AID 2236;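 further: host cells are CHO cells stably expressing hERG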
KCNK9 spec = tests whether Kir2.1 inhibitors also affect human KCNK9; shares compounds with Kir21 block; KCNK9-expressing cells, ion flux inhibition; inhibition, % at 10 µM; 5% of 320 active; AID 2329
Kir21 ephys inh = inhibitors of mouse Kir2.1 potassium channel; shares compounds with Kir21 block; Kir2.1 cells, automated patch-clamp current inhibition; inhibition, % at 25 µM; 71% of 320 active
The depositor's hits bear a star; i = inactive; / = no result shown. Unless noted, how the calls were made is not given here.

SMILES	CHT PAM	TAG inh	CHT block	Kir21 block	hERG inh	KCNK9 spec	Kir21 ephys inh
O=C(c1ccco1)N(CCC(c1ccccc1)c1ccco1)Cc1ccco1 (stereo unspecified)	i	-9.7	i	-6.13*	i	48.0%*	i
COc1ccc(OC)c(NC(=O)CCNS(=O)(=O)c2ccc3c(c2)CC(C)N3C(C)=O)c1 (stereo unspecified)	/	1.7	/	/	/	/	/
CCOC(=O)C(NS(=O)(=O)c1ccc(Br)cc1)C(C)C (stereo unspecified)	i	/	i	-8.5*	i	i	49.2%*
O=C(O)CSc1nc2ccccc2[nH]1	i	-14.4	i	1.1	/	/	/
O=S(=O)(Nc1nc(-c2ccccc2)cs1)c1cc(Cl)ccc1Cl	i	/	i	-0.31	/	/	/
CCCc1ccccc1OCCNS(=O)(=O)c1cc2c(cc1C)OCC(=O)N2	i	/	i	-6.51*	i	i	i
Cc1ccc(S(=O)(=O)Oc2ccccc2/C=N/N=C(N)N)cc1	i	/	i	-11.4*	61.0%*	i	i
CCS(=O)(=O)N1CCC(NC(=O)C(Cc2cc(OC)ccc2OC)NC(C)=O)CC1 (stereo unspecified)	i	-3.1	i	1.87	i	i	i
CCc1cc(-c2n[nH]c(C)c2-c2nc(C)cs2)c(O)cc1OC	i	-6.8	i	-11.2*	i	i	6.3%*
O=C(NC1CCCCCC1)C1c2ccccc2C(=O)N1Cc1cccs1 (stereo unspecified)	i	/	i	0.02	/	/	/
CN1CCN(S(=O)(=O)c2cccc(C(=O)Nc3sc4c(c3-c3nc5ccccc5[nH]3)CCCC4)c2)CC1	i	/	i	0.42	/	/	/
N=c1c(S(=O)(=O)c2ccc(Cl)cc2)cc2c(=O)n3ccccc3nc2n1Cc1cccnc1	i	-5.9	i	0.18	/	/	/
CCOC(=O)c1nnn(-c2nonc2N)c1CSc1ccc(C)cc1	i	1.3	i	-8.46*	i	i	8.6%*
Cc1ccc2nc(N3CCN(CCO)CC3)nc(-c3ccccc3)c2c1	i	/	i	-7*	60.0%*	i	16.0%*
COc1ccc(-n2cccc2C=O)cc1	i	/	i	1.06	/	/	/
COc1cc2c(cc1OC)C(COc1ccccc1OC)N(C(=O)C(C)C)CC2 (stereo unspecified)	i	23.6	i	-0.67	/	/	/
Cc1ccc(S(=O)(=O)C2(C(=O)NCCc3ccccc3)CC2)cc1	i	/	i	-1.46	/	/	/
O=C(CN1CCN(Cc2ccccc2)C1=O)NCc1ccc(Cl)cc1	i	-14.0	i	-0.13	/	/	/
CN1CCN(S(=O)(=O)c2cccc(C(=O)NC3CCCC3)c2)CC1	i	7.4	i	0.54	/	/	/
CC(=O)N1CCN(C(=O)c2ccc(S(=O)(=O)Nc3cccc(C(F)(F)F)c3)cc2)CC1	i	-22.1	i	3.97	i	i	i
COc1ccc(CCN(C)C(=O)c2oc3ccccc3c2C)cc1OC	i	-10.2	i	-6.54*	i	i	60.6%*
CC(C)CCn1c(=O)c2sccc2n2c(CCCC(=O)N3CCC(N4CCCCC4)CC3)nnc12	i	/	i	-0.88	/	/	/
S=c1[nH]nc(-c2cc(-c3ccccc3)n[nH]2)n1/N=C/c1cccc(Cl)c1	i	12.6	i	-0.59	/	/	/
Cn1c2ccccc2n2c(=O)cc(-c3ccccc3)c(C#N)c12	i	-5.4	i	1.29	/	/	/
Cc1cc(NC(=O)c2ccc3c(c2)C(=O)N(Cc2ccccc2)C3=O)no1	i	14.8	i	0.51	/	/	/
SMILES	CHT PAM	TAG inh	CHT block	Kir21 block	hERG inh	KCNK9 spec	Kir21 ephys inh
Cc1ccc(Nc2cc(C)nc3c(C)cccc23)cc1	i	/	i	-8.7*	i	i	61.4%*
COc1cc(CNCc2ccccn2)ccc1OCc1ccc(Cl)cc1Cl	i	7.3	i	-5.96*	65.0%*	i	33.8%*
CC(C)CN(C(=O)COC(=O)CNC(=O)c1sc2ccccc2c1Cl)C1CCS(=O)(=O)C1 (stereo unspecified)	i	-9.5	i	5.48	i	i	i
CN(C)CCCOc1ccc(C(C)(C)c2ccccc2)cc1	i	-10.9	i	-6.58*	i	i	39.2%*
COc1ccc(Cl)c(N2CCN(CCCNC(=O)Nc3ccc(C)cc3)CC2)c1	i	20.8	i	-6.35*	70.0%*	i	4.8%*
CCCCCCSC1=C(C#N)C(c2ccc(C)o2)CC(=O)N1 (stereo unspecified)	i	/	i	-5.99*	i	i	i
CC(C)c1ccc(C(C)NCCS(=O)(=O)c2ccc(Cl)cc2)cc1 (stereo unspecified)	i	-9.7	i	-8.04*	i	i	5.1%*
O=C(Oc1ccc(C(=S)N2CCOCC2)cc1)c1ccccc1F	i	/	i	-7.6*	i	i	i
CCOC(=O)C(=CNc1ccc(NC2=NCC(C)(C)S2)cc1)C(=O)OCC	i	-0.3	i	-7.04*	i	i	22.1%*
O=C(COc1ccc(Cl)cc1Cl)NCCC1=CCCCC1	i	-15.8	i	-2.31	/	/	/
S=C(NCC1CCCO1)N1CCN(c2nc(-c3ccc(Cl)cc3)cs2)CC1 (stereo unspecified)	i	-9.1	i	1.34	i	i	i
O=C(COC(=O)c1cccc([N+](=O)[O-])c1)NCC1CCCO1 (stereo unspecified)	i	-17.0	i	-0.13	/	/	/
COc1ccccc1OCCNC(=O)c1ccc(C)c(S(=O)(=O)N2CCOCC2)c1	i	0.3	i	1.42	/	/	/
CCN(Cc1ccc(C#CCCO)cc1)CC1CCCN(CCc2cccc(F)c2)C1 (stereo unspecified)	i	6.6	i	-6.7*	55.0%*	i	13.7%*
O=C(c1ccccc1)c1ccc(OCC(O)CNCc2ccc(F)cc2)cc1 (stereo unspecified)	i	/	i	-9.22*	60.0%*	i	64.9%*
Cc1c(Br)cc(C(=O)OC2CCN(C)CC2)c(C)c1C	i	/	i	-10.1*	i	i	45.4%*
O=C(Oc1cccc(OC(=O)c2ccco2)c1)c1ccco1	i	/	i	-5.72*	i	i	i
COc1ccccc1/C=C(\NC(=O)c1ccccc1)C(=O)NCc1ccco1	i	/	i	3.92	i	i	i
Cc1ccc([C@H]2C[C@H](n3cc(COC(=O)c4ccccc4)nn3)[C@@H](O)CN2C(=O)C2CCCCC2)cc1	/	-17.8	/	/	/	/	/
